The text below walks through data of PubChem BioAssay (EPA / NIEHS).

Experiment [1] can be described thus: TOX21_p53_BLA_p2_viability: Viability Assessment in the Tox21 HCT-116 p53 Agonism Beta-lactamase Assay, Phase 2 (AID 2283591).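 Note: actives lower the ATP signal meaning cytotoxicity.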 In short, it runs like this:
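HCT-116 p53-bla cells (4000/well) rested 5 h at 37C, then received compounds in DMSO (217-fold dilution) for 16 h at 37C, 5% CO2. After the CCF4 read, CellTiter-Glo was added; ATP luminescence was read after 30 min at room temperature.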

The target in experiment [2] is Cellular tumor antigen p53 (Homo sapiens) (UniProt P04637). Put plainly: TOX21_p53_BLA_p2_ratio: Tox21 HCT-116 p53 Agonism Beta-lactamase Assay, Ratio, Phase 2 (AID 2283592). In short, it runs like this: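 Read-out is the blue/green (460/530 nm, 405 nm excitation) ratio after 2 h CCF4-AM loading, fitted as gain versus DMSO. Compounds, pinned at 217-fold dilution from DMSO stocks, stayed 16 h on HCT-116 beta-lactamase reporter cells seeded 5 h earlier.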

Experiment [3] in a line: TOX21_p53_BLA_p3_viability: Viability Assessment in the Tox21 HCT-116 p53 Agonism Beta-lactamase Assay, Phase 3 (AID 2283593).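 Note: cells exposed to compound for 16 h before reading.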 In short, it runs like this: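 HCT-116 cells (4000/well) rested 5 h at 37C, then got DMSO compounds by pin tool (217-fold dilution) for 16 h at 37C, 5% CO2. After the bla read, CellTiter-Glo was added and luminescence read at 30 min, room temperature.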

Experiment [4] has as its target Cellular tumor antigen p53 (Homo sapiens) (UniProt P04637). Put plainly: TOX21_p53_BLA_p3_ratio: Tox21 HCT-116 p53 Agonism Beta-lactamase Assay, Ratio, Phase 3 (AID 2283596). In short, it runs like this: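 Cells were seeded at 4000/well, rested 5 h at 37C, then dosed with DMSO compound solutions (217-fold dilution) for 16 h. CCF4-AM substrate was loaded for 2 h at room temperature, and the 460/530 nm emission ratio was fitted for gain of signal versus DMSO.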

Experiment [5] has the same target. Put plainly: TOX21_p53_BLA_p5_ratio: Tox21 HCT-116 p53 Agonism Beta-lactamase Assay, Ratio, Phase 5 (AID 2283599). In short, it runs like this: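 HCT-116 cells carrying a p53-inducible beta-lactamase reporter were seeded at 4000 cells/well and dosed after 5 h with compound in DMSO (217-fold dilution). After 16 h at 37C, CCF4-AM substrate was added for 2 h, and the 460/530 nm emission ratio was scored as gain-of-signal versus DMSO.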

A short description of experiment [6]: TOX21_p53_BLA_p5_viability: Viability Assessment in the Tox21 HCT-116 p53 Agonism Beta-lactamase Assay, Phase 5 (AID 2283600). The method, boiled down:
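Viability came from CellTiter-Glo ATP luminescence, read after 30 min at room temperature. Before this, HCT-116 p53-bla cells (4000/well) had 16 hours of compound exposure at 37C, with DMSO stocks diluted 217-fold on transfer.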

Experiment [7] concerns the target Cellular tumor antigen p53 (Homo sapiens) (UniProt P04637). Briefly: TOX21_p53_BLA_p4_ratio: Tox21 HCT-116 p53 Agonism Beta-lactamase Assay, Ratio, Phase 4 (AID 2283601). The method, boiled down:
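HCT116 cells carrying an inducible beta-lactamase reporter were plated at 4000 cells/well, rested 5 h, then exposed to compounds in DMSO (217-fold dilution) for 16 h at 37C. CCF4-AM substrate was loaded 2 h at room temperature; 460/530 nm emission ratio scored gain-of-signal versus DMSO.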

Experiment [8] in a line: CCTE_Deisenroth_DEVTOX-GLR_legacy_CellCount: (Legacy) Viability Assessment in CCTE's DevTox GLR-Endo Assay, Deisenroth Lab (AID 2284331; active = hit-call score of the fitted dose curve at least 0.9, where 1 is the maximum; inactive = score below 0.9). To be noted: actives raise or lower the signal. In short, it runs like this:
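Seed RUES2-GLR 24 h; differentiate 48 h, dosing at 0 and 24 h; fix, stain nuclei; image 5 fields/well; count nuclei. Conc. 1 nM - 200 uM, single technical replicate, n=4 experiments; bidirectional fit vs 0.2% DMSO.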

Experiment [9] relates to SRY-box transcription factor 17 (SOX17) Protein Expression, Deisenroth Lab, SOX17 (gene 64321). Put plainly: CCTE_Deisenroth_DEVTOX-GLR_legacy_Sox17: (Legacy) CCTE's DevTox GLR-Endo Assay Evaluation of SRY-box transcription factor 17 (SOX17) Protein Expression, Deisenroth Lab (AID 2284341; active = hit-call score of the fitted dose curve at least 0.9, where 1 is the maximum; inactive = score below 0.9). To be noted: actives raise or lower the signal. The method, boiled down:
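Using the RUES2-GLR line, compounds are tested as 10-point series during 48-h defined-media differentiation. Sox17 reporter fluorescence per cell determines positivity; endpoint is percentage positive, analysed bidirectionally versus DMSO baseline.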

In experiment [10] the test system is SRY-box transcription factor 2 (SOX2) Protein Expression, Deisenroth Lab, SOX2 (gene 6657). Put plainly: CCTE_Deisenroth_DEVTOX-GLR_legacy_Sox2: (Legacy) CCTE's DevTox GLR-Endo Assay Evaluation of SRY-box transcription factor 2 (SOX2) Protein Expression, Deisenroth Lab (AID 2284346; active = hit-call score of the fitted dose curve at least 0.9, where 1 is the maximum; inactive = score below 0.9). The method, boiled down:
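Two exposures, 24 h apart, during 48 h defined-media differentiation of seeded RUES2-GLR cells; nuclei-stained cells imaged. Sox2 positivity called at 5x BMAD above endoderm control median, DMSO median subtracted.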

The test system of experiment [11] is SRY-box transcription factor 17 (SOX17) Protein Expression, Deisenroth Lab, SOX17 (gene 64321). Put plainly: CCTE_Deisenroth_DEVTOX-GLR_Endo_SOX17: CCTE's DevTox GLR-Endo Assay Evaluation of SRY-box transcription factor 17 (SOX17) Protein Expression, Deisenroth Lab (AID 2284413; active = hit-call score of the fitted dose curve at least 0.9, where 1 is the maximum; inactive = score below 0.9). The method, boiled down:
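Fluorescent microscopy of a SOX17 reporter in RUES2-GLR pluripotent cells scored endoderm differentiation after 48 h and two 24-h-spaced exposures. Values are percent change in SOX17+ population against 0.2% DMSO, n=4 experimental replicates.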

In experiment [12] the test system is Brachyury (BRA) Protein Expression, TBXT (gene 6862). Put plainly: CCTE_Deisenroth_DEVTOX-GLR_Endo_BRA: CCTE's DevTox GLR-Endo Assay Evaluation of Brachyury (BRA) Protein Expression, Deisenroth Lab (AID 2284417; active = hit-call score of the fitted dose curve at least 0.9, where 1 is the maximum; inactive = score below 0.9). In short, it runs like this: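 Percent BRA+ (mesoderm) RUES2-GLR cells after 48 h differentiation with two exposures, 1 nM - 200 uM; 0.2% DMSO control subtracted.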

A short description of experiment [13]: CCTE_Deisenroth_DEVTOX-GLR_Endo_CellCount: Viability Assessment in CCTE's DevTox GLR-Endo Assay, Deisenroth Lab (AID 2284420; active = hit-call score of the fitted dose curve at least 0.9, where 1 is the maximum; inactive = score below 0.9). The method, boiled down:
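Percent change in nuclear-stain cell counts versus 0.2% DMSO, from high-content imaging over 5 fields per well. Over a 48 h endoderm differentiation, RUES2-GLR cells received two doses 24 h apart across a 1 nM–200 uM series, with n=4.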

Experiment [14] concerns SRY-box transcription factor 17 (SOX17) Protein Expression, Deisenroth Lab, SOX17 (gene 64321). Briefly: CCTE_Deisenroth_DEVTOX-GLR_Pluri_SOX17: CCTE's DevTox GLR-Pluri Assay Evaluation of SRY-box transcription factor 17 (SOX17) Protein Expression, Deisenroth Lab (AID 2284427). The method, boiled down: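 The endpoint is SOX17+ cells as a fraction of cell count, corrected for the 0.2% DMSO control and obtained by high-content fluorescence imaging of fixed cells. Cells were RUES2-GLR under a 48-hour endoderm differentiation, dosed twice at 24-hour intervals over 1 nM–200 uM.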

Experiment [15] can be described thus: CCTE_Deisenroth_DEVTOX-GLR_Pluri_CellCount: Viability Assessment in CCTE's DevTox GLR-Pluri Assay Evaluation of Total Cell Counts, Deisenroth Lab (AID 2284430; active = hit-call score of the fitted dose curve at least 0.9, where 1 is the maximum; inactive = score below 0.9). The method, boiled down:
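Cytotoxicity readout: fluorescent nuclei counts by high-content imaging, expressed as percent change relative to 0.2% DMSO. Human RUES2-GLR pluripotent line differentiated 48 h, dosed twice at 24-h intervals across 1 nM - 200 uM (10 points).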

Experiment [16] deals with PGR (gene 5241) (UniProt P06401). Briefly: TOX21_PR_BLA_Followup_Antagonist_ratio: Tox21 HEK293 Progesterone Receptor (PR) Antagonism Beta-lactamase Follow-Up Assay, Ratio (AID 2283934).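 Note: PR-UAS-bla HEK293T cells stimulated with 1 nM R5020 agonist for 16 hr.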 The method, boiled down: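 Measured in PR-UAS-bla HEK293T cells co-treated with compound and 1 nM promegestone for 16 hr; beta-lactamase ratio read after 2 h FRET substrate loading, with parallel CellTiter-Glo cytotoxicity.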

A short description of experiment [17]: TOX21_PR_BLA_Followup_Agonist_viability: Viability Assessment in the Tox21 HEK293 Progesterone Receptor (PR) Agonism Beta-lactamase Follow-Up Assay (AID 2283935).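 Note: signal loss means lower viability so actives are cytotoxic.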 In short, it runs like this: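 Viability is read as CellTiter-Glo luminescence, where loss of signal indicates cytotoxicity. The cells are PR-UAS-bla HEK293T given compounds for 16 hr at 37C and 5% CO2, in the same wells used for the bla readout.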

Experiment [18] can be described thus: TOX21_PR_BLA_Followup_Antagonist_viability: Viability Assessment in the Tox21 HEK293 Progesterone Receptor (PR) Antagonism Beta-lactamase Follow-Up Assay (AID 2283936).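 Note: cells exposed to compound with R5020 agonist for 16 h; hits lower the luminescence signal meaning cytotoxicity.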 In short, it runs like this:
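PR-UAS-bla HEK293T cells in medium with 2% charcoal-stripped FBS were treated with compounds plus R5020 for 16 hr at 37C. After the beta-lactamase read, CellTiter-Glo was added to the same wells and luminescence read after 30 min at room temperature.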

In experiment [19] the target is PGR (gene 5241) (UniProt P06401). Briefly: TOX21_PR_LUC_Followup_Agonist: Tox21 HEK293 Progesterone Receptor (PR) Agonism Luciferase Follow-Up Assay (AID 2283937; active = hit-call score of the fitted dose curve at least 0.9, where 1 is the maximum; inactive = score below 0.9). In short, it runs like this: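 In HEK293 cells stably expressing PR-A with a luciferase reporter, compounds were incubated 16 h at 37C, and induced luminescence was quantified with ONE-Glo, multiplexed with cell viability.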

For experiment [20] the target is unchanged. Briefly: TOX21_PR_LUC_Followup_Antagonist: Tox21 HEK293 Progesterone Receptor (PR) Antagonism Luciferase Follow-Up Assay (AID 2283938).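 Note: curve fitted upward as signal gain over DMSO baseline despite antagonist label.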 In short, it runs like this: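 Luminescence from ONE-Glo was measured 30 min after reagent addition, following 16 h exposure of HEK293-PR-A-luc cells (3,000/well, plated 5 h earlier) to DMSO-dissolved compounds at 37C; DMSO served as baseline.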

A short description of experiment [21]: TOX21_PR_LUC_Followup_Antagonist_viability: Viability Assessment in the Tox21 HEK293 Progesterone Receptor (PR) Antagonism Luciferase Follow-Up Assay (AID 2283940). In short, it runs like this: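 Loss of CellTiter-Glo ATP signal indicates cytotoxicity in HEK293-PR-A-luc cells grown in 10% charcoal-stripped FBS medium, seeded 3,000 per well and incubated 16 h with compound at 37C.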

Experiment [22] in a line: TOX21_PR_LUC_Followup_Agonist_viability: Viability Assessment in the Tox21 HEK293 Progesterone Receptor (PR) Agonism Luciferase Follow-Up Assay (AID 2283941).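 Note: loss of signal means cytotoxicity so actives lower viability.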 The method, boiled down:
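Seeding: HEK293-PR-A-luc, 3,000 cells/well, 5 h at 37C. Treatment: compound in DMSO, 16 h, 37C. Read: CellTiter-Glo ATP luminescence, signal loss taken as lower viability.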

A short description of experiment [23]: TOX21_TR_RXR_BLA_Agonist_Followup_viability: Viability Assessment in the Tox21 Thyroid Hormone Receptor beta Retinoid X Receptor alpha (RXRa) Agonism Beta-lactamase (BLA) Follow-Up Assay (AID 2283970). In short, it runs like this: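 Luminescent ATP read (CellTiter-Glo) after 16h exposure of RXRa-UAS-bla HEK293T cells at 37C/5% CO2. Activity normalized to DMSO; signal loss scored as reduced viability.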

Molecules are shown by their SMILES. Inconclusive results are not listed. Calls of active or inactive are those of the source. Rule for the calls, unless noted: active = hit-call score of the fitted dose curve at least 0.9, where 1 is the maximum; inconclusive = response in the unintended direction; inactive = score below 0.9.

Chain of Cellular tumor antigen p53 (Homo sapiens) (P04637 whole entry, looked up): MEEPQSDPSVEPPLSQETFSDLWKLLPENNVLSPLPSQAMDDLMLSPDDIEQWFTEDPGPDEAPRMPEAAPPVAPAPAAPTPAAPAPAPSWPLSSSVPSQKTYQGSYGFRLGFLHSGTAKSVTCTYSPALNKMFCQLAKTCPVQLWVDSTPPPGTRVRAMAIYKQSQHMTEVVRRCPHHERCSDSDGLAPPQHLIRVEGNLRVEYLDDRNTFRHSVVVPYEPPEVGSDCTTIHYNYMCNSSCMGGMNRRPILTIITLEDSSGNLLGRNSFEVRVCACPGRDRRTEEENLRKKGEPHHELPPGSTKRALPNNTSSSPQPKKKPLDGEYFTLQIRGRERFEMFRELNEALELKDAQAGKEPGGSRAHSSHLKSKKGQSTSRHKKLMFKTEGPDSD
Chain of PGR (gene 5241) (P06401 whole entry, looked up): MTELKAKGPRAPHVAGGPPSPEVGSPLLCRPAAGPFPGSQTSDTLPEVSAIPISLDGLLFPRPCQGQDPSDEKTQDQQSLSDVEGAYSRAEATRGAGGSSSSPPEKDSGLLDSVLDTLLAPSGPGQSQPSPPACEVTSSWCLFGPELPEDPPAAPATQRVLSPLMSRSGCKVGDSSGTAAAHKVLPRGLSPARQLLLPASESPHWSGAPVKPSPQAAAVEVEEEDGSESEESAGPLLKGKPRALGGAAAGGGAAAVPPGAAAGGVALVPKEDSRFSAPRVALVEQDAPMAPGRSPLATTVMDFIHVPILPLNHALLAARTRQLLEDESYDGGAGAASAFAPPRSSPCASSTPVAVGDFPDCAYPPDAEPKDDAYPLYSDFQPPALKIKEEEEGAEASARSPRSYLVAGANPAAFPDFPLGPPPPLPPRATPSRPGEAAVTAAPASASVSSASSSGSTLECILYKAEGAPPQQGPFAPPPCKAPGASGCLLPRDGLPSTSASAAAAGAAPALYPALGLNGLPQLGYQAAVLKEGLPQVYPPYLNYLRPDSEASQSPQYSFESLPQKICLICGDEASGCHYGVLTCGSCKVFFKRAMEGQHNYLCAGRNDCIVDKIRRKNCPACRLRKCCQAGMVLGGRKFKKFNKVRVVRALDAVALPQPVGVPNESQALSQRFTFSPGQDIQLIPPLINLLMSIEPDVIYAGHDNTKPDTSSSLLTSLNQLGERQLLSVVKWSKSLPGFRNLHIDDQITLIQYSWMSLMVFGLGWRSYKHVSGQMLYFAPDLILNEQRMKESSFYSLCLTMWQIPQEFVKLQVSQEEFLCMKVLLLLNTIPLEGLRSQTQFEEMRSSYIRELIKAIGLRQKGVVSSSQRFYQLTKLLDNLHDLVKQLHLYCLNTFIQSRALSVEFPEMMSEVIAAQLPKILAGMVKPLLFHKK

On to `Cc1nc2sccn2c(=O)c1CCN1CCC(=C(c2ccc(F)cc2)c2ccc(F)cc2)CC1`, for which the AC50 in [1] was 37.8 µM (active); in experiment [2], 36.5 µM (active); in experiment [3] it was 8.52 µM (active); in [8], 9.28 µM (active); in [9] it was 11 µM (active); in experiment [10], 8.41 µM (active). Moreover, the half-maximal activity concentration (AC50) in experiment [11] was 11 µM (active); in [12], 17.7 µM (active); in [13], 9.15 µM (active); in experiment [15] it was 9.92 µM (active). Besides, the result in experiment [4], in [5], in [6], in experiment [7] and in [14] was inactive.
As to `COC(=O)C1=C(C)NC(COC(N)=O)=C(C(=O)OC(C)C)C1c1cccc(Cl)c1Cl` (stereo not given), the result (in [1]; in experiment [3]; in experiment [4]; in experiment [6]; with PGR (gene 5241) [16]; in [17]) was inactive. In addition, the result (in [18]; with PGR (gene 5241) [19]; in experiment [21]; in experiment [22]) was inactive. For the same compound, the AC50 was 33.5 µM (active) in experiment [2], 25.5 µM (active) in experiment [5], 28.8 µM (active) in [7] and 7.88 µM (active) with PGR (gene 5241) [20].
On to `NCCC(O)(P(=O)(O)O)P(=O)(O)O`, for which the compound was classed as inactive in experiment [1], in [2], in experiment [3], in experiment [4], in experiment [5] and in experiment [7].
Consider `CC1=C(/C=C/C(C)=C/C=C/C(C)=C\C(=O)O)C(C)(C)CCC1`, for which the call in [1], in experiment [2], in experiment [5], in experiment [6], in experiment [7] and in [23] was inactive. The AC50 is 42.9 µM (active) in experiment [3]; 87.3 µM (active) in experiment [4]; 0.159 µM (active) in experiment [9]; 41.3 µM (active) in [10]; 0.119 µM (active) in [11]; 28 µM (active) in [12]. Moreover, the concentration at half-maximal activity (AC50) was 10.7 µM (active) in experiment [13], 20.2 µM (active) in [14] and 19 µM (active) in experiment [15].
